Laboratory results published in the supplement of paper PMC6555819.

Columns and labels:
Experiment in all cases: PBM binding z-score (relative to random genomic background probes); higher = stronger binding; sequences stand for … in GC…GCGATTGACAGCGTAGAATGAAGG
[1] = system: FXR:RXRa (NR concentration 270 nM, RXRa partner concentration 90 nM)
In short: (§1)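 Scanned fluorescence from custom Agilent 4×180K protein-binding microarrays was regression-normalized. Binding z-scores use random background probes as reference. Ligand-free nuclear receptor dimers were incubated on the arrays for 1 h and detected with antibodies against each partner (one per run).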

[2] = system: LXRa:RXRa (NR concentration 270 nM, RXRa partner concentration 90 nM)
In short: as §1

[3] = system: LXRa homodimer (NR concentration 270 nM)
In short: as §1

[4] = system: LXRb:RXRa (NR concentration 270 nM, RXRa partner concentration 90 nM)
In short: as §1

[5] = system: PPARa:RXRa (NR concentration 270 nM, RXRa partner concentration 90 nM)
In short: as §1

[6] = system: PPARg:RXRa (NR concentration 180 nM, RXRa partner concentration 90 nM)
In short: as §1

[7] = system: PPARg:RXRa 270nM:90nM, anti-RXR (NR concentration 270 nM, RXRa partner concentration 90 nM)
In short: as §1

[8] = system: PPARg:RXRa 30nM:10nM, anti-RXR (NR concentration 30 nM, RXRa partner concentration 10 nM)
In short: as §1

[9] = system: PPARg:RXRa 90nM:30nM, anti-RXR (NR concentration 90 nM, RXRa partner concentration 30 nM)
In short: as §1

[10] = system: PPARg:RXRa DBDmut IVT, anti-RXR (DBD mutation: RXRa K156A/R161A, NR concentration 270 nM, RXRa partner concentration 90 nM)
In short: as §1

[11] = system: PPARg:RXRa IVT, anti-PPARg (NR concentration 270 nM, RXRa partner concentration 90 nM)
In short: as §1

[12] = system: PPARg homodimer (NR concentration 180 nM)
In short: as §1

[13] = system: PXR:RXRa (NR concentration 270 nM, RXRa partner concentration 90 nM)
In short: as §1

[14] = system: PXR homodimer (NR concentration 270 nM)
In short: as §1

[15] = system: RARa:RXR (NR concentration 270 nM, RXRa partner concentration 90 nM)
In short: as §1

[16] = system: RARa homodimer (NR concentration 270 nM)
In short: as §1

[17] = system: RARb:RXRa (NR concentration 270 nM, RXRa partner concentration 90 nM)
In short: as §1

Sequence | PBM binding z-score [1] | PBM binding z-score [2] | PBM binding z-score [3] | PBM binding z-score [4] | PBM binding z-score [5] | PBM binding z-score [6] | PBM binding z-score [7] | PBM binding z-score [8] | PBM binding z-score [9] | PBM binding z-score [10] | PBM binding z-score [11] | PBM binding z-score [12] | PBM binding z-score [13] | PBM binding z-score [14] | PBM binding z-score [15] | PBM binding z-score [16] | PBM binding z-score [17]
CTATGTAGGTTTAGGGGGTCATTCAGTTTGAAAG | 4.33 | 4.71 | 4.34 | 5.97 | 5.41 | 4.01 | 5.15 | 2.66 | 4.77 | 3.47 | 4.95 | 3.1 | 5.4 | 9.15 | 5.1 | 1.56 | 2.93
TCGGGTAGGTTACGGGGGCATTCAGGGATGAAGA | 3.9 | 4.06 | 2.17 | 5.75 | 4.69 | 5.73 | 5.54 | 3.74 | 4.7 | 4.27 | 6.24 | 3.68 | 4.2 | 3.72 | 4.12 | 1.88 | 3.35
CCGAGTAGGTTACGAGGGGGCATTCACTGCGAAT | 2.07 | 7.18 | 1.26 | 6.21 | 3.49 | 2.33 | 3.18 | 1.02 | 2.85 | 4.81 | 4.25 | 1.02 | 4.44 | 0.728 | 2.66 | 0.267 | 2.12
TCGAGTAGGTTACGGGGGAATTCAGGGATGAAGA | 0.979 | 1.58 | 0.0777 | 2.86 | 2.8 | 3.75 | 4.02 | 2.24 | 3.53 | 4.46 | 4.91 | 1.34 | 1.33 | 0.36 | 1.17 | -0.238 | 1.62
TCGAGTCGGTTACGGGGGCATTCAGGGATGAAGA | 1.7 | 1.82 | 0.317 | 4 | 2.75 | 1.46 | 2.62 | 1.58 | 2.15 | 1.87 | 3.65 | 1.02 | 2.5 | 0.347 | 2.15 | -0.175 | 1.71
CTATGTAGGATAAGGGGGTCATTCAGTTTGAAAG | 4.36 | 4.48 | 2.61 | 5.97 | 5.61 | 5.71 | 5.95 | 3.41 | 5.43 | 4.4 | 5.24 | 3.61 | 5.75 | 11.1 | 5.73 | 2.91 | 3.27
CCGAGTAGGTTACGAGGGGGTATTCAGTGCGAAT | 1.23 | 5.34 | 0.455 | 4.28 | 2.87 | 1.8 | 3.05 | 1.22 | 1.9 | 4.05 | 4.17 | 1.24 | 2.91 | 0.693 | 1.99 | 0.377 | 1.51
CTGTGTAGGTTAAGGGGGTCATTCAGTTTGAAAG | 5.15 | 4.93 | 3.47 | 6.55 | 5.67 | 6.19 | 6.47 | 4.23 | 5.78 | 5.16 | 6.16 | 3.62 | 5.84 | 10.9 | 5.48 | 2.01 | 3.67
CCGAGTAGGTTACGAGGGGGCATCCAGTGCGAAT | 1.87 | 6.84 | 1.45 | 5.77 | 3.24 | 2.67 | 3.34 | 0.797 | 2.31 | 4.1 | 4.45 | 1.63 | 4.3 | 2.67 | 2.86 | 0.122 | 2.1
CCGAGTAGGTTACGAGGGGGCAGTCAGTGCGAAT | 2.18 | 6.39 | 0.422 | 5.55 | 3.14 | 2.19 | 3.18 | 0.853 | 2.04 | 4.71 | 4.53 | 2.79 | 3.74 | 1.86 | 2.38 | 0.525 | 2.15
TCCAGTAGGTTACGGGGGCATTCAGGGATGAAGA | 3.09 | 3.47 | 1.18 | 5.7 | 4.68 | 7.15 | 6.28 | 5.22 | 6.53 | 5.86 | 6.84 | 2.22 | 3.68 | 1.9 | 3.51 | 0.616 | 2.97
CCGAGTAGGTTACGAGGGGGCATTAAGTGCGAAT | 2.79 | 6.98 | 1.2 | 6.3 | 3.38 | 2.04 | 3.06 | 0.817 | 2.16 | 4.89 | 4.4 | 2.11 | 4.77 | 7.4 | 2.72 | 0.983 | 2.15
CCGAGTAGGTTACGAGGGTGCATTCAGTGCGAAT | 0.536 | 5.55 | -0.00974 | 2.43 | 1.8 | 1.46 | 1.92 | 0.234 | 1.13 | 4.66 | 3.87 | 0.357 | 4.47 | 4.3 | 0.897 | -0.753 | 1.13
TCGAGTGGGTTACGGGGGCATTCAGGGATGAAGA | 2.78 | 3.03 | 1.26 | 5.08 | 4.26 | 5.66 | 5.53 | 3.59 | 4.84 | 4.62 | 6.37 | 1.92 | 3.59 | 2.12 | 3.12 | 1.12 | 2.46
